Experimental data published in paper PMC5540273 (PLoS ONE, 2017).

How the values were obtained:
Conditions in all cases: concentration: 1 μM, replicates: in singlicate; n = 1
[1] = test system: T1, ASK2
T1 construct: gene MAP3K6

[2] = test system: AURKA
[3] = test system: AURKB
[4] = test system: AURKC
[5] = test system: AXL
[6] = test system: T2, BIKE
T2 construct: gene BMP2K

[7] = test system: BLK
[8] = test system: BMPR1A
[9] = test system: BMPR1B
[10] = test system: BMPR2
[11] = test system: BMX
[12] = test system: BRAF
[13] = test system: T3, BRK
T3 construct: gene PTK6

[14] = test system: BRSK1
[15] = test system: BRSK2
[16] = test system: BTK
[17] = test system: BUB1
[18] = test system: CAMK1B
[19] = test system: CAMK1D
[20] = test system: CAMK1G
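Note: KINOMEscan kinase panel screen.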

Structure (SMILES) | %Inh [1] | %Inh [2] | %Inh [3] | %Inh [4] | %Inh [5] | %Inh [6] | %Inh [7] | %Inh [8] | %Inh [9] | %Inh [10] | %Inh [11] | %Inh [12] | %Inh [13] | %Inh [14] | %Inh [15] | %Inh [16] | %Inh [17] | %Inh [18] | %Inh [19] | %Inh [20]
Nc1cccc(-c2ccc3c(N)n[nH]c3c2)c1 [GSK2193613] | 0% | 10% | 0% | 46% | 0% | 82% | 87% | 0% | 89% | 3% | 5% | 0% | 8% | 58% | 51% | 0% | 21% | 21% | 25% | 4%
Cl.Cl.NCC(NC(=O)c1cc(-c2cccnc2)c(-c2ccnc3[nH]ccc23)s1)c1ccccc1 (stereo not drawn) [GSK1323434] | 16% | 15% | 19% | 36% | 23% | 63% | 40% | 0% | 51% | 5% | 36% | 21% | 7% | 5% | 0% | 0% | 77% | 7% | 18% | 3%
CN(c1ccc(NC(=O)Nc2cccc(Cl)c2)cc1)c1ccnc(N)n1.Cl [GW830707] | 15% | 28% | 68% | 70% | 37% | 4% | 0% | 0% | 0% | 52% | 0% | 0% | 8% | 0% | 12% | 0% | 30% | 15% | 5% | 0%
CC(C)c1nc(-c2cccc(NS(=O)(=O)c3c(F)cccc3F)c2)c(-c2ccnc(Nc3ccc(N4CCOCC4)nc3)n2)s1.Cl [GSK1723980] | 20% | 41% | 42% | 50% | 74% | 19% | 99.8% | 67% | 99.7% | 0% | 94% | 100% | 96.4% | 16% | 37% | 41% | 93.1% | 13% | 32% | 2%
COC(=O)Nc1nc2cc(Oc3ccc(NC(=O)Nc4cccc(SC)c4)cc3)ccc2[nH]1.Cl [GW697999] | 0% | 0% | 92.5% | 43% | 90.1% | 6% | 65% | 0% | 0% | 4% | 0% | 83% | 15% | 3% | 10% | 2% | 44% | 0% | 7% | 0%
COc1ccc(NC(=O)c2ccoc2)cc1-c1ccc(C(=O)NCC2CC2)cc1 [GW810437] | 0% | 1% | 33% | 0% | 0% | 0% | 21% | 7% | 2% | 46% | 3% | 0% | 0% | 0% | 4% | 0% | 2% | 19% | 0% | 9%
CCOc1nccc(-c2c(-c3ccc(F)cc3)ncn2C2CCNCC2)n1 [SB-249175] | 0% | 52% | 59% | 15% | 54% | 0% | 0% | 100% | 20% | 26% | 12% | 5% | 0% | 0% | 11% | 34% | 27% | 31% | 0% | 1%
Cc1ccc(C)c(NC(=O)Nc2ccc(C)c(-c3ccc(C(=O)Nc4ccncc4)cc3)c2)c1 [GSK1398473] | 0% | 0% | 21% | 22% | 90% | 13% | 0% | 0% | 0% | 0% | 0% | 62% | 25% | 0% | 0% | 0% | 4% | 27% | 13% | 0%
CC(C)(C)c1ccc(C(=O)Nc2cn3cc(-n4ccnc4)ccc3n2)cc1 | 6% | 0% | 24% | 0% | 0% | 0% | 0% | 3% | 0% | 8% | 0% | 19% | 15% | 31% | 0% | 0% | 7% | 0% | 6% | 7%
Fc1cc(Cl)ccc1Nc1ccnc2cc(-c3ccc(CN4CCOCC4)o3)ccc12 [GW560109] | 8% | 89% | 35% | 35% | 40% | 21% | 94.4% | 18% | 62% | 0% | 35% | 39% | 86% | 13% | 0% | 46% | 25% | 24% | 0% | 0%
Cc1ccc(NC(=O)c2ccnc(N3CCCCC3)c2)cc1-c1ccc(C(=O)NCC2CC2)cc1 [GW775610] | 0% | 66% | 25% | 35% | 31% | 10% | 10% | 0% | 0% | 0% | 0% | 77% | 12% | 9% | 6% | 0% | 0% | 24% | 0% | 0%
O=C(Nc1n[nH]c2nc(-c3cccc(O)c3)ccc12)C1CC1 [SB-711805] | 0% | 9% | 19% | 23% | 12% | 34% | 0% | 8% | 86% | 34% | 4% | 46% | 0% | 53% | 17% | 0% | 0% | 0% | 19% | 0%
COc1cccc(-c2nc(-c3ccccc3)[nH]c2-c2ccncc2)c1 [SB-610250] | 11% | 0% | 39% | 0% | 15% | 0% | 60% | 0% | 0% | 0% | 0% | 74% | 16% | 0% | 0% | 0% | 95.6% | 0% | 5% | 0%
COC(=O)Nc1nc2ccc(Oc3ccc(NC(=O)Nc4cc(C(F)(F)F)ccc4F)cc3)cc2[nH]1.Cl [GW654607] | 15% | 0% | 92.3% | 42% | 97.3% | 10% | 67% | 18% | 0% | 0% | 0% | 62% | 20% | 0% | 0% | 0% | 13% | 51% | 0% | 0%
CN(c1ccc(F)c(NC(=O)c2cccc(OC(C)(C)C#N)c2Cl)c1)c1ccc2nc(NC(=O)C3CC3)sc2n1 | 6% | 22% | 4% | 0% | 6% | 0% | 96.3% | 0% | 0% | 0% | 0% | 94% | 0% | 4% | 0% | 22% | 34% | 0% | 0% | 2%
COc1ccc(C2=C(Nc3cccc(O)c3)C(=O)NC2=O)cc1 [SB-390766] | 7% | 13% | 33% | 0% | 35% | 0% | 0% | 0% | 0% | 24% | 0% | 6% | 21% | 7% | 49% | 0% | 50% | 73% | 27% | 26%
CSc1ccc(NC2=C(c3ccc(Cl)cc3)C(=O)NC2=O)cc1 [SB-317658] | 25% | 32% | 9% | 2% | 10% | 0% | 0% | 6% | 0% | 0% | 11% | 0% | 1% | 0% | 0% | 0% | 0% | 61% | 13% | 0%
Cc1ccc(-c2ccc3occ(-c4ccc(S(C)=O)cc4)c3c2)nn1 (stereo not drawn) | 0% | 0% | 3% | 0% | 0% | 0% | 0% | 15% | 0% | 0% | 0% | 0% | 0% | 0% | 0% | 0% | 5% | 14% | 15% | 7%
Cl.Cl.NC(CNC(=O)c1cc(Br)c(-c2ccnc3[nH]ccc23)s1)c1ccccc1 (stereo not drawn) [GSK1322949] | 20% | 67% | 35% | 95.2% | 90.8% | 100% | 44% | 0% | 12% | 58% | 5% | 0% | 0% | 50% | 40% | 0% | 77% | 34% | 63% | 27%
Cc1ccc(O)cc1Nc1ccnc2cc(-c3ccc(CN4CCCCC4)o3)ccc12 [GW557777] | 0% | 0% | 0% | 15% | 0% | 4% | 99.7% | 61% | 99.9% | 0% | 50% | 22% | 99.5% | 0% | 0% | 19% | 0% | 0% | 4% | 6%
Cn1cc(-c2ccc3c(c2)CCN3C(=O)Cc2cc(F)cc(F)c2F)c2c(N)ncnc21 [GSK2634140] | 0% | 18% | 92.6% | 59% | 89% | 33% | 72% | 0% | 5% | 0% | 11% | 0% | 22% | 6% | 0% | 0% | 9% | 7% | 28% | 0%
